In PubChem BioAssay:
Where “and” joins values, the source holds several entries; their conditions need not be identical. Equal values may be shown once. Results filed as inconclusive are left out. Calls of active or inactive are those of the source.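 Rule for the calls, unless noted: active = normalized viability below 100% at a tested concentration; inactive = the rest.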

Legend:
[1] = ovarian cancer cell viability with rucaparib, profiling panel, oncology-focused library, rucaparib conditional (AID 1508598); details: patient-derived ovarian cancer cells, CellTiter-Glo viability, 144 h, stronger effect = lower value
[2] = growth inhibition of DIPG glioma cells, dose response, cell-based, SU-DIPG-XVII, MIPE5.0, CellTiter-Glo, qHTS (AID 1347060; cut-off not given, nearly all actives have AC50 up to about 26 µM;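 for AC50: cells exposed to compound for 48 hours before viability readout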); details: SU-DIPG-XVII viability, CellTiter-Glo ATP luminescence
[3] = growth inhibition of DIPG glioma cells, dose response, cell-based, JHH-DIPG-1, MIPE4.0, CellTiter-Glo, qHTS (AID 1347062; cut-off not given, nearly all actives have AC50 up to about 27 µM;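 for AC50: cells exposed to compound for two days before readout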); details: JHH-DIPG-1 viability, CellTiter-Glo ATP luminescence
[4] = growth inhibition of DIPG glioma cells, dose response, cell-based, SU-DIPG-XIII, MIPE5.0, CellTiter-Glo, qHTS (AID 1347064; cut-off not given, nearly all actives have AC50 up to about 23 µM;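 for AC50: cells exposed to compound for 48 hours before the viability read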); details: SU-DIPG-XIII viability, CellTiter-Glo ATP luminescence
[5] = viability loss in pontine glioma line – cell-based, SU-DIPG-XXV, MIPE5.0, CellTiter-Glo, qHTS, dose response (AID 1347065; cut-off not given, nearly all actives have AC50 up to about 26 µM;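 note: cells exposed to compound for 48 hours before ATP readout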); details: CellTiter-Glo ATP luminescence
[6] = JHH-DIPG-1 glioma cell viability, MIPE5.0 library, CellTiter-Glo luminescence, qHTS (AID 1347067; cut-off not given, nearly all actives have AC50 up to about 26 µM;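 note: cells exposed to compound for 48 hours before readout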); details: JHH-DIPG-1 glioma viability, CellTiter-Glo ATP luminescence
[7] = SU-DIPG-XXV glioma cell viability, MIPE5.0 library, qHTS (AID 1347068; cut-off not given, nearly all actives have IC50 up to about 30 µM;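 for IC50: cells exposed to compound for 48 hours before viability readout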)
[8] = sensitizers of A549 cells to miR-34 induction, primary screen, imaging, A549 dox-inducible miR-34, nuclei and caspase counts (AID 1347080;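 active = compounds whose cell count with miR-34 switched on is under 0.7 times the count with it off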); details: A549 miR-34 inducible, Hoechst nuclei count, 48 h
[9] = survival rescue of mitochondrial mutant cells in low glucose, primary screen, MELAS cybrids, Rieske KO mouse fibroblasts, CellTiter-Glo (AID 1508586;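 active = mean z-score across replicates of 1.96 or higher in either the MELAS or the Rieske mutant cell line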;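 note: z relative to plate mean and SD of compound and empty wells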)
[10] = SU-DIPG-VI glioma cell viability, MIPE4.0 library, CellTiter-Glo luminescence, qHTS (AID 1347066; cut-off not given, nearly all actives have AC50 up to about 30 µM;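 note: cells exposed to compound for 48 hours before readout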); details: CellTiter-Glo ATP luminescence
[11] = modifiers of HSF1 nuclear foci, imaging, Selleck Cancer Library (AID 1347162; in the data active = plate-normalised HSF1 focus index below about 0.46); details: human cells, at 10 µM; SSMD: measured here: HSF1 foci SSMD mean; cell count: measured here: cell number; plate-normalised HSF1 focus index: stronger effect = lower value
[12] = at 0.0781 µM, OCI-C5x cells, with rucaparib 10 µM, 100% = cells with rucaparib alone
[13] = at 0.0781 µM, OCI-C5x cells, without rucaparib
[14] = at 0.0781 µM, OCI-P5x cells, with rucaparib 20 µM, 100% = cells with rucaparib alone
[15] = at 0.0781 µM, OCI-P5x cells, without rucaparib
[16] = at 0.313 µM, OCI-C5x cells, with rucaparib 10 µM, 100% = cells with rucaparib alone
[17] = at 0.313 µM, OCI-C5x cells, without rucaparib
[18] = at 0.313 µM, OCI-P5x cells, with rucaparib 20 µM, 100% = cells with rucaparib alone
[19] = at 0.313 µM, OCI-P5x cells, without rucaparib
[20] = at 1.25 µM, OCI-C5x cells, with rucaparib 10 µM, 100% = cells with rucaparib alone
[21] = at 1.25 µM, OCI-C5x cells, without rucaparib
[22] = at 1.25 µM, OCI-P5x cells, with rucaparib 20 µM, 100% = cells with rucaparib alone
[23] = at 1.25 µM, OCI-P5x cells, without rucaparib
[24] = at 5 µM, OCI-C5x cells, with rucaparib 10 µM, 100% = cells with rucaparib alone
[25] = at 5 µM, OCI-C5x cells, without rucaparib
[26] = at 5 µM, OCI-P5x cells, with rucaparib 20 µM, 100% = cells with rucaparib alone
[27] = at 5 µM, OCI-P5x cells, without rucaparib

COc1ccc(S(=O)(=O)Nc2cccnc2Nc2ccc(O)cc2)cc1
active: viability [1, 16] 58.8% | viability [1, 17] 76.1% | viability [1, 18] 94.4% | viability [1, 19] 28.4% | viability [1, 20] 50% | viability [1, 21] 49.6% | viability [1, 22] 72.9% | viability [1, 23] 23% | viability [1, 24] 43.3% | viability [1, 25] 62% | viability [1, 26] 70.9% | viability [1, 27] 17.9%
inactive: viability [1, 12] 110% | viability [1, 13] 134% | viability [1, 14] 111% | viability [1, 15] 111%

CCC[C@H](Nc1nc(-c2ccc(NC(=O)NCC)c(OC)c2)ncc1C)c1cccnc1
active: AC50 [2] 132 nM | AC50 [3] 14.8 nM | AC50 [4] 186 nM | AC50 [5] 118 nM | AC50 [6] 132 nM | viability ([1]; at 0.000305 µM, OCI-C5x cells, with rucaparib 10 µM, 100% = cells with rucaparib alone) 92.2% | viability ([1]; at 0.000305 µM, OCI-P5x cells, without rucaparib) 99.6% | viability ([1]; at 0.00122 µM, OCI-P5x cells, without rucaparib) 97.7% | viability ([1]; at 0.00488 µM, OCI-P5x cells, without rucaparib) 90.5% | viability ([1]; at 0.0195 µM, OCI-C5x cells, with rucaparib 10 µM, 100% = cells with rucaparib alone) 98.1% | viability ([1]; at 0.0195 µM, OCI-C5x cells, without rucaparib) 30.6% | viability ([1]; at 0.0195 µM, OCI-P5x cells, with rucaparib 20 µM, 100% = cells with rucaparib alone) 85.4% | viability ([1]; at 0.0195 µM, OCI-P5x cells, without rucaparib) 15.9% | viability [1, 12] 35.4% | viability [1, 13] 23.5% | viability [1, 14] 51.3% | viability [1, 15] 13% | viability [1, 16] 39.7% | viability [1, 17] 22.5% | viability [1, 18] 44.4% | viability [1, 19] 11% | viability [1, 20] 38% | viability [1, 21] 23.4% | viability [1, 22] 41.8% | viability [1, 23] 9.8% | viability [1, 24] 39.3% | viability [1, 25] 25.1% | viability [1, 26] 50.6% | viability [1, 27] 10.1%
inactive: viability ([1]; at 0.000305 µM, OCI-C5x cells, without rucaparib) 101% | viability ([1]; at 0.000305 µM, OCI-P5x cells, with rucaparib 20 µM, 100% = cells with rucaparib alone) 107% | viability ([1]; at 0.00122 µM, OCI-C5x cells, with rucaparib 10 µM, 100% = cells with rucaparib alone) 104% | viability ([1]; at 0.00122 µM, OCI-C5x cells, without rucaparib) 103% | viability ([1]; at 0.00122 µM, OCI-P5x cells, with rucaparib 20 µM, 100% = cells with rucaparib alone) 103% | viability ([1]; at 0.00488 µM, OCI-C5x cells, with rucaparib 10 µM, 100% = cells with rucaparib alone) 104% | viability ([1]; at 0.00488 µM, OCI-C5x cells, without rucaparib) 110% | viability ([1]; at 0.00488 µM, OCI-P5x cells, with rucaparib 20 µM, 100% = cells with rucaparib alone) 100%

COc1ccc2c(c1)c(C1=C(c3c[nH]c4ccccc34)C(=O)NC1=O)cn2CCCN(C)C
4580 and 4760: cell count ([8]; measured here: total cells without miR-34 induction)
-0.0818: z-score ([9]; Rieske KO mouse fibroblast survival, CellTiter-Glo 72 h)
inactive: fold change ([8]; stronger effect = lower value, cell number ratio, induced over uninduced) 0.91 and 0.965 | z-score ([9]; MELAS cybrid survival, CellTiter-Glo 48 h, stronger effect = higher value) -0.592
4170 and 4590: cell count ([8]; measured here: total cells with miR-34 induction, stronger effect = lower value)
0.481 and 1.22: fold change ([8]; measured here: relative caspase fold change +Dox/-Dox)
active: AC50 [2] 20900 nM | AC50 [3] 16600 nM | AC50 [5] 20900 nM | AC50 [6] 20900 nM | IC50 [7] 29500 nM

O=S(=O)(O)c1ccc2cc(N=Nc3cc(S(=O)(=O)O)c4cccnc4c3O)ccc2c1
inactive: outcome [2] | outcome [3] | outcome [4] | outcome [5] | outcome [10] | outcome [6] | outcome [7]

COc1cc(N2CCC(N3CCN(C)CC3)CC2)ccc1Nc1ncc(Cl)c(Nc2ccccc2S(=O)(=O)C(C)C)n1
inactive: plate-normalised HSF1 focus index [11] 1.07
active: AC50 [2] 372 nM | AC50 [3] 18700 nM | AC50 [4] 661 nM | AC50 [5] 590 nM | AC50 [6] 1050 nM | IC50 [7] 2350 nM
1.02: SSMD [11]
6520: cell count [11]
